Nine molecules from PubChem BioAssay (NCI) can be followed below.

SMILES strings stand for the structures. Compounds without any hit were thinned out: in the full panel of roughly 83,000, 20% have a hit.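 Growth was measured after 48 h exposure to one concentration of compound in 96-well plates. Values under 10 count as active.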 Values without a mark were called inactive. Active and inactive are the calls of the source.

Test systems include SK-MEL-2 melanoma; EKVX NSCLC; SN12C renal; UO-31 renal; TK-10 renal; ACHN renal; CAKI-1 renal; A498 renal; CCRF-CEM leukemia; MOLT-4 leukemia; RPMI-8226 leukemia; OVCAR-8 ovarian; OVCAR-5 ovarian; OVCAR-4 ovarian; SK-OV-3 ovarian; HS 578T breast; NCI/ADR-RES ovarian; IGROV1 ovarian; OVCAR-3 ovarian.
Common to all, as to assay: NCI-60 one-dose screen, 48 h (100 = growth as untreated, 0 = no growth, -100 = all killed)
Details in all cases: 10 µM unless noted

Turning to `COc1cc(-c2ncn(/C=C\c3nnco3)n2)cc(C(F)(F)F)c1`, the growth in the experiment on SK-MEL-2 melanoma was -6.5% (active); in the experiment on EKVX NSCLC it was 61.5%; with SN12C renal it was 33.6%; in the experiment on UO-31 renal, 18.3%; in the experiment with TK-10 renal, 34%; with ACHN renal, 27.7%. For the same molecule, the growth in the experiment on CAKI-1 renal was 26.1%; in the experiment with A498 renal, -33.9% (active); in the experiment on CCRF-CEM leukemia, 13.6%; in the experiment on MOLT-4 leukemia, 1.86% (active); with RPMI-8226 leukemia it was 76.4%; with OVCAR-8 ovarian it was 19.8%. Further, the growth was 37.9% in the experiment with OVCAR-5 ovarian; 15.4% in the experiment with OVCAR-4 ovarian; 38.9% in the experiment with SK-OV-3 ovarian; 19.3% in the experiment on HS 578T breast; 27.1% in the experiment on NCI/ADR-RES ovarian.

With `C#CC[C@H](N)C(=O)O`, the growth in the experiment on SK-MEL-2 melanoma was 110% [20 µM]; with EKVX NSCLC, 106% [20 µM]; in the experiment with SN12C renal, 98.2% [20 µM]; in the experiment on UO-31 renal, 86.1% [20 µM]; in the experiment with TK-10 renal it was 87.7% [20 µM]; with ACHN renal it was 107% [20 µM]. Further, the growth is 91.1% [20 µM] with CAKI-1 renal; 105% [20 µM] with A498 renal; 98.6% [20 µM] with CCRF-CEM leukemia; 102% [20 µM] in the experiment on MOLT-4 leukemia; 106% [20 µM] in the experiment with RPMI-8226 leukemia; 99.2% [20 µM] with OVCAR-8 ovarian. The growth in the experiment on OVCAR-5 ovarian was 93.2% [20 µM]; in the experiment with OVCAR-4 ovarian, 107% [20 µM]; in the experiment with SK-OV-3 ovarian it was 105% [20 µM]; in the experiment with IGROV1 ovarian it was 106% [20 µM]; with OVCAR-3 ovarian, 111% [20 µM]; in the experiment on NCI/ADR-RES ovarian, 108% [20 µM].

For `CCn1nc(C#Cc2c(C)ccc3c(Nc4ccc(Cl)cc4)nccc23)c2c(N)ncnc21`, the growth was -50.8% (active) with SK-MEL-2 melanoma; 36.6% in the experiment on EKVX NSCLC; 15.6% in the experiment with SN12C renal; 8.45% (active) with UO-31 renal; 16.8% with TK-10 renal; 8.02% (active) in the experiment on ACHN renal. Further, the growth in the experiment with CAKI-1 renal was 18.8%; with A498 renal, 11.7%; in the experiment with CCRF-CEM leukemia, 10.5%; in the experiment on MOLT-4 leukemia it was 20.9%; in the experiment on RPMI-8226 leukemia it was 2.72% (active); with OVCAR-8 ovarian, 7.01% (active). Besides, the growth in the experiment on OVCAR-5 ovarian is 25.1%; with OVCAR-4 ovarian it was 41.5%; in the experiment with SK-OV-3 ovarian it was -3.61% (active); in the experiment with IGROV1 ovarian it was 12.5%; in the experiment with OVCAR-3 ovarian it was 7% (active); with HS 578T breast, 0.71% (active). In the experiment with NCI/ADR-RES ovarian, the growth is 11.6%.

Consider `O=S(=O)(NCCNc1cc(-c2c(-c3cccc(O)c3)nc3sccn23)ccn1)c1ccc(Cl)cc1`, for which the growth with SK-MEL-2 melanoma was 79%; in the experiment with EKVX NSCLC it was 62.1%; with SN12C renal it was 52.8%; in the experiment on UO-31 renal it was 3.45% (active); with TK-10 renal, 84.2%; with ACHN renal, 61.2%. Also, the growth in the experiment on CAKI-1 renal was 36.1%; in the experiment on A498 renal, 57.1%; in the experiment with CCRF-CEM leukemia, 40.1%; in the experiment on MOLT-4 leukemia, 33.9%; in the experiment with RPMI-8226 leukemia, 41.1%; in the experiment on OVCAR-8 ovarian it was 51.1%. Further, the growth in the experiment on OVCAR-5 ovarian was 107%; with OVCAR-4 ovarian it was 40.4%; with SK-OV-3 ovarian, 75.1%; in the experiment on IGROV1 ovarian, 54.1%; in the experiment with HS 578T breast, 63.9%; with NCI/ADR-RES ovarian, 87.6%.

As for `NC(=O)c1c(NC(=O)c2ccccn2)sc2c1CCC(=O)C2`, the growth in the experiment on SK-MEL-2 melanoma was 37.8%; in the experiment on EKVX NSCLC it was 33.8%; with SN12C renal, 25.9%; with UO-31 renal it was 4.56% (active); with TK-10 renal, 38.3%; in the experiment on ACHN renal, 5.89% (active). The growth with CAKI-1 renal was -2.09% (active); with A498 renal it was 86.1%; in the experiment on CCRF-CEM leukemia it was 12.7%; in the experiment with MOLT-4 leukemia it was 81.6%; in the experiment with RPMI-8226 leukemia, 1.88% (active); in the experiment with OVCAR-8 ovarian, 14.2%. Moreover, the growth with OVCAR-5 ovarian was 21.5%; in the experiment on OVCAR-4 ovarian, -7.1% (active); with SK-OV-3 ovarian, 95.6%; with IGROV1 ovarian, 29.9%; in the experiment with OVCAR-3 ovarian, 7.94% (active); with HS 578T breast, 25.1%. Further, the growth in the experiment with NCI/ADR-RES ovarian was 17.6%.

As to `c1ccc2c(c1)nc(-n1ccnc1)c1nc3ccccc3n12`, the growth was 88.7% in the experiment on SK-MEL-2 melanoma; 74.1% with EKVX NSCLC; 52.6% with SN12C renal; 46.1% with UO-31 renal; 72.4% in the experiment on TK-10 renal; 32.3% in the experiment on ACHN renal. Further, the growth is 56% in the experiment on CAKI-1 renal; 79.7% in the experiment on A498 renal; 78% with CCRF-CEM leukemia; 74.9% in the experiment on MOLT-4 leukemia; 77.9% in the experiment on RPMI-8226 leukemia; 30.4% with OVCAR-8 ovarian. Also, the growth was 82.4% with OVCAR-5 ovarian; 68% in the experiment with OVCAR-4 ovarian; 21.5% in the experiment on SK-OV-3 ovarian; 52.5% in the experiment on IGROV1 ovarian; 78.1% in the experiment with OVCAR-3 ovarian; 49.2% in the experiment on NCI/ADR-RES ovarian.

With `COc1cc2oc3cc(C)oc(=O)c3c2cc1OC`, the growth is 97.2% in the experiment on SK-MEL-2 melanoma; 102% in the experiment on EKVX NSCLC; 92.8% in the experiment on SN12C renal; 82.7% in the experiment on UO-31 renal; 96.7% in the experiment with TK-10 renal; 94% in the experiment on ACHN renal. Further, the growth with CAKI-1 renal is 86.4%; in the experiment with A498 renal, 86.3%; in the experiment with CCRF-CEM leukemia, 112%; with MOLT-4 leukemia it was 95%; with RPMI-8226 leukemia, 87.2%; with OVCAR-8 ovarian it was 97.3%. Moreover, the growth in the experiment on OVCAR-5 ovarian was 83.1%; in the experiment on OVCAR-4 ovarian, 93.6%; in the experiment with SK-OV-3 ovarian, 103%; in the experiment on IGROV1 ovarian it was 98.9%; with OVCAR-3 ovarian it was 110%; with HS 578T breast it was 106%. In addition, the growth in the experiment on NCI/ADR-RES ovarian is 89.1%.

Take `O=S(=O)(Nc1ccsc1-c1nc(-c2ccccc2)no1)c1cc(Cl)cc(Cl)c1`: the growth is 105% in the experiment with SK-MEL-2 melanoma; 95.6% with EKVX NSCLC; 91.3% in the experiment with SN12C renal; 83.2% with UO-31 renal; 102% in the experiment with TK-10 renal; 98.2% in the experiment on ACHN renal. Moreover, the growth was 86.9% in the experiment on CAKI-1 renal; 91.1% with A498 renal; 101% with CCRF-CEM leukemia; 104% in the experiment with MOLT-4 leukemia; 82.6% in the experiment on RPMI-8226 leukemia; 92.4% in the experiment with OVCAR-8 ovarian. The growth was 86.5% in the experiment on OVCAR-5 ovarian; 93.8% in the experiment on OVCAR-4 ovarian; 83.3% in the experiment on SK-OV-3 ovarian; 100% in the experiment with IGROV1 ovarian; 96.7% with OVCAR-3 ovarian; 94.1% with HS 578T breast. The growth in the experiment with NCI/ADR-RES ovarian is 94%.

For `CCOC(=O)C(=CNc1ccccc1[N+](=O)[O-])C(=O)OCC`, the growth in the experiment on SK-MEL-2 melanoma was 101%; in the experiment on EKVX NSCLC it was 114%; in the experiment with SN12C renal it was 94.2%; in the experiment with UO-31 renal, 78.2%; with TK-10 renal it was 106%; in the experiment with ACHN renal, 86%. Also, the growth in the experiment on CAKI-1 renal was 98.9%; with A498 renal, 64.1%; in the experiment on CCRF-CEM leukemia, 93.7%; in the experiment with MOLT-4 leukemia, 96.1%; in the experiment with RPMI-8226 leukemia it was 92.6%; in the experiment on OVCAR-8 ovarian, 101%. The growth with OVCAR-5 ovarian is 96.4%; with OVCAR-4 ovarian, 110%; in the experiment on SK-OV-3 ovarian it was 110%; in the experiment on IGROV1 ovarian, 107%; with OVCAR-3 ovarian it was 105%; in the experiment on HS 578T breast, 98.6%. Besides, the growth with NCI/ADR-RES ovarian was 101%.
